# Only some compounds are listed: those with a hit (about 6.2% of all), similar ones and a draw of the others.
# Marburg entry inh – qHTS for inhibitors of binding or entry into cells for Marburg Virus; Marburg virus pseudotyped entry inhibition, cell reporter; AID 540276, 2011; Potency, µM (titrated, usually from 37.8 µM), hits mostly inhibitors; 300,000 tested, 1.8% active; calls by dose curve; tested in HEK293 cells
# HCMV inh – qHTS Assay for inhibitors of the human cytomegalovirus (HCMV); HFF cells, HCMV-luciferase reporter, 72 h; hits give low values; activity change, negative = inhibition, % at 57.5 µM; 410,000 tested, 4.5% active; AID 1259415, 2018; in the data active means activity change below about -60%; inconclusive means no clear call, values can overlap the other calls; inactive means above about -39%
#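 Two compound doses tested in HFFs infected with HCMV-luciferase, MOI 1 PFU/cell, 72 h at 37C. Lysate luminescence read with OneGlo; data normalized against buffer-only and 10uM Salinomycin inhibitor controls.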
# FMDV antiviral – High Throughput Screening for Foot and Mouth Disease Virus Antivirals | Potency, µM (highest dose often 57.9 µM), hits mostly inhibitors | FMDV antiviral cell-based qHTS | 410,000 tested, 1.2% active; calls by dose curve; tested in HEK293T cells; further: read-out not given here; nearly all actives have a fitted effect of over 45% in size
# LASV entry inh – qHTS for Inhibitors of binding or entry into cells for Lassa Virus; Lassa virus pseudotype entry inhibition, cell reporter; Potency, µM (highest dose often 37.9 µM), actives largely listed as inhibitors; 300,000 tested, 1.2% active; AID 540256, 2011; calls by dose curve; tested in HEK293 cells; further: nearly all actives have a fitted effect of over 50% in size
# Hits are given with their value; . = inactive; ? = inconclusive; / = not tested or not shown; ! = not confirmed by another sample.
SMILES,Marburg entry inh,HCMV inh,FMDV antiviral,LASV entry inh
CCOc1ccc(NCc2cccn2-c2nnc(N3CCC(C(=O)NCCCN4C(C)CCCC4C)CC3)s2)cc1 (stereo not drawn),?,?,.,.
CSc1ccc(CNC(=O)Cn2nc(C)c3c(C)n(-c4ccc(C)cc4)nc3c2=O)cc1,/,.,.,/
Cn1c(/C=N/NC(=O)c2ccccc2Br)nc2ccccc21,.,.,/,?
CC(Nc1ccnc2cc(Cl)ccc12)c1ccc(S(N)(=O)=O)cc1 (stereo not drawn),.,.,.,?
COc1ccc(-n2nc3c(c2NC(=O)C24CC5CC(CC(C5)C2)C4)CS(=O)C3)cc1 (stereo not drawn),/,.,.,/
Cc1ccc(S(=O)(=O)N2CC(O)CC2C(=O)OCC(=O)c2ccccc2Cl)cc1C (stereo not drawn),.,.,.,.
O=C(c1ccc([N+](=O)[O-])s1)N1CCN(c2ccccn2)CC1,.,-61,.,.
COc1ccc(-c2cn3c(n2)CCC3)cc1,.,.,.,.
COc1ccc(C(=O)NCC(c2cccs2)S(=O)(=O)c2ccc(C)cc2)cc1 (stereo not drawn),/,.,.,.
COc1ccc(C(CCNCc2ccc(N(C)C)cc2)C(C)C)cc1 (stereo not drawn),/,-75,?,/
O=C1CCC(C(=O)N(CCO)Cc2ccccc2)CN1CC1CCCCC1 (stereo not drawn),.,.,.,?
COc1ccc(NC(=O)CCNS(=O)(=O)c2ccccc2F)cc1S(=O)(=O)N1CCOCC1,/,.,.,/
CC(C)(C)n1nc2c(c1NC(=O)c1ccccc1F)CS(=O)C2 (stereo not drawn),/,.,.,/
Cc1ccc(-n2nnc(-c3nc(-c4cccs4)no3)c2N)cc1C,/,.,.,.
O=C(CN1CCN(c2ccc(O)cc2)CC1)Nc1cc([N+](=O)[O-])ccc1Cl,?,-69,?,.
N#CC(C#N)=C1C=CC=CN1/C(=C\c1ccco1)C(=O)c1ccc(Cl)cc1,?,-97.2,?,?
N/C(=N\OC(=O)/C=C/c1ccccc1)c1ccccn1,7.9µM,.,.,.
COc1ccccc1C1CCN(C(=O)c2ccccc2)CC1,/,.,.,/
CCc1cccc(C)c1NC(=S)NCCc1c(C)[nH]c2ccc(C)cc12,?,-72,.,?
OC(c1ccccc1)(C1CCCCC1)C(CN1CCOCC1)c1ccccc1 (stereo not drawn),?,.,?,.
C#CC(=O)N(c1cccc(OC)c1)C(C(=O)NC1CCCC1)c1cccs1 (stereo not drawn),2.9µM,-101,/,?
O=C(Nc1ccc(N2CCN(c3ncccc3C(F)(F)F)CC2)nc1)c1cccs1,12.6µM,-86.3,12.6µM,11.2µM
CCC(=O)N1c2ccc(S(=O)(=O)CCC(=O)NC3CCCC3)cc2CC1C (stereo not drawn),.,.,.,.
Cc1cc(Nc2ccccc2Cl)n2nc(-c3ccco3)nc2n1,/,-72,.,.
O=C(OCC(=O)N1CCOCC1)c1ccc[nH]c1=O,.,.,.,.
SMILES,Marburg entry inh,HCMV inh,FMDV antiviral,LASV entry inh
O=[N+]([O-])c1ccc2nc(C3CCCCC3)[nH]c2c1,?,.,.,.
C=CCn1c(C)cc(C(=O)CSc2nc3ccccc3c(=O)[nH]2)c1C,?,.,?,?
COc1cc(NC(=S)NCCCN2CCOCC2)c(OC)cc1Cl,?,.,.,.
COc1cccc(N2CCN(c3c4c(nc5nncn35)CCC4)CC2)c1,?,-94.7,?,.
Cc1ccc(NC(=S)N(CCCN2CCCC2)Cc2cccn2Cc2ccc(Cl)cc2)cc1Cl,8.9µM,.,.,1.1µM
Cc1nc2c(C(=O)NC(C)c3ccccc3)cnn2c(C)c1Cc1ccccc1 (stereo not drawn),/,-86,?,?
Cc1cc(-c2csc(N)n2)c(C)n1CCc1ccccc1,?,.,11µM,.
O=C(N/N=C\c1ccc(CNS(=O)(=O)c2ccccc2)o1)C(=O)Nc1ccc(F)cc1,.,.,.,.
COc1ccc(/C(O)=C2/C(=O)C(=O)N(CCCC(=O)O)C2c2ccc(OC)cc2)cc1 (stereo not drawn),.,.,.,.
Cc1cccc2nc(-c3ccc(N(C)C)cc3)c(Nc3ccc4c(c3)OCO4)n12,?,.,.,?
CC(=O)c1cccc(S(=O)(=O)N2CCN(CCOc3ccccc3)CC2)c1,/,-61,?,/
CCc1nc(Nc2ccncc2)c2oc3ccccc3c2n1,?,-105,.,.
Cc1ccc(NC(=O)c2ccc3c(c2)CCN3S(C)(=O)=O)cc1C,?,.,.,?
CC(C)CCNC(=O)C1CCN(S(=O)(=O)c2ccc3c(c2)CC(C)N3C(=O)C2CCC2)CC1 (stereo not drawn),.,.,.,.
COc1ccccc1NS(=O)(=O)c1cc(C(=O)NC2CCN(Cc3ccccc3)CC2)ccc1C,/,-62,.,/
CC1Cc2cc(S(=O)(=O)N3CCC(C(=O)Nc4ccccn4)CC3)ccc2N1C(=O)C1CCC1 (stereo not drawn),?,-73,?,?
CC(C)C[C@H]1CNC(=S)N1CC1CCCN1C[C@H](CC(C)C)N1C[C@H](Cc2ccc(O)cc2)N(CC2CCCCC2)C1=S (stereo partly drawn),/,-98.4,.,/
COc1ccc(N(CC(=O)Nc2cc(C)on2)S(=O)(=O)c2ccc(Cl)cc2)cc1,.,.,.,.
